# Values without a mark were called inactive. Results filed as inconclusive are left out. Where a call stands in place of a potency, no number is given. Calls of active or inactive are those of the source. Unless noted, the call rests on the fitted dose curve; in most records, active means well fitted curve in the direction sought with a large enough effect; inconclusive means small, poorly fitted or top-dose-only effect, or another doubt; inactive means no such curve, though single readings can be large; an effect the other way counts as inactive or inconclusive.
# Key:
# [1] = Dual reporter qHTS for agonist of Pregnane X Receptor (hPXR) against the NCATS DSHEA and TCM libraries: Fluorescence readout (AID 1920058)
# Method in brief: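 HepG2 hPXR-Luc, 2000 cells/well, 5 h attach; cpds ~24 h, 37 °C/5% CO2; CellTiter-Fluor 1 h; fluor. Ex/Em 405/540 nm = viability.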
# [2] = molecular target: Luciferin 4-monooxygenase (Photinus pyralis) (UniProt P08659); experiment: Biochemical firefly luciferase enzyme assay for NPC (AID 624030);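 further: purified P. pyralis luciferase at 10 nM with luciferin and ATP substrate; series mostly up to about 59 µM; nearly all actives have a fitted effect of over 70% in size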
# Chain of Luciferin 4-monooxygenase (Photinus pyralis) (P08659 whole entry, looked up): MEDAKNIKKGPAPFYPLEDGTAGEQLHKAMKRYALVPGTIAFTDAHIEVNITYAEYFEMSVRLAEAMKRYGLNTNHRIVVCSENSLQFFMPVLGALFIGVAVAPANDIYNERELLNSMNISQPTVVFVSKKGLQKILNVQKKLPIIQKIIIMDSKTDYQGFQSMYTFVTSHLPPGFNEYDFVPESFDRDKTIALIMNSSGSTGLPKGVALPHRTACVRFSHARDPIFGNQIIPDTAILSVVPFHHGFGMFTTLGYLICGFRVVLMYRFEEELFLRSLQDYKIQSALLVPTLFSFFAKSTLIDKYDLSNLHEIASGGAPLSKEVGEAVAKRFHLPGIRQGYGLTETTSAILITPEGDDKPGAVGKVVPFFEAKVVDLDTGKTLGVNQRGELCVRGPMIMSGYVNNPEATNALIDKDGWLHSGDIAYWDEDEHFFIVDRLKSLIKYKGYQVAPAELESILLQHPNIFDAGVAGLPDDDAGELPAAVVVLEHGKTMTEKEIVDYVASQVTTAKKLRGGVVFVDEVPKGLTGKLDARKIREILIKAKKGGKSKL
# Method in brief: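 Counter-screen for direct inhibition of the luciferase enzyme by approved-drug library compounds, run at 10 nM enzyme in 50 mM Tris acetate (final). Luminescence was read within 5 min of enzyme-buffer addition and normalized to PTC124 versus DMSO (0%).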
# [3] = Counterscreen qHTS for small molecule stabilizers of the endoplasmic reticulum resident proteome: GLuc-NoTag assay (AID 1508627);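 further: SH-SY5Y cells given compound then 100 nM thapsigargin to empty ER calcium; series mostly up to about 76 µM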
# Method in brief: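 SH-SY5Y cells stably expressing constitutively secreted GLuc (no SERCaMP tag) were pre-incubated 5 h, treated with compound for 19 h, then 100 nM thapsigargin for 4 h at 37C; medium GLuc read by coelenterazine luminescence.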
# [4] = Confirmatory qHTS for small molecule stabilizers of the endoplasmic reticulum resident proteome: Secreted ER Calcium Modulated Protein (SERCaMP) assay (AID 1508628); further: series mostly up to about 76 µM; nearly all actives have a fitted effect of over 40% in size
# Method in brief: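 SH-SY5Y cells stably expressing GLuc-SERCaMP, treated 16 h with compound (primary 1.53, 7.67, 38.3 uM; confirmation 11 concentrations, up to 76.6 uM), then 100 nM thapsigargin for 4 h. Secreted Gaussia luciferase in medium read by coelenterazine luminescence.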
# [5] = Cell Viability qHTS for small molecule stabilizers of the endoplasmic reticulum resident proteome (AID 1508629); details: cell viability counter-screen, 100 nM thapsigargin for final 4 h;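 further: human SH-SY5Y neuroblastoma cells carrying the GLuc-SERCaMP reporter; compound exposure about 46 h in total before the viability read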
# [6] = Confirmatory qHTS to identify inhibitors of SARS-CoV-2 cell entry (AID 1645844; calls by dose curve; further: potency means the concentration at half of the fitted maximal effect; nearly all actives have a fitted effect of over 45% in size)
# Method in brief: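 HEK293-ACE2 cells (Expi293F stably expressing human ACE2) were pretreated with compounds for 1 hr at 37C, then infected with MLV-based particles carrying Wuhan-Hu-1 spike (C-terminal 19-aa truncation). Luciferase luminescence read after 48 hr; normalized to spike PP (100%) and bald PP (0%).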
# [7] = VSVG counterscreen qHTS to identify inhibitors of SARS-CoV-2 cell entry (AID 1645847; calls by dose curve; further: potency means the concentration at half of the fitted maximal effect; nearly all actives have a fitted effect of over 65% in size)
# Method in brief: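 HEK293-ACE2 cells (Expi293F, human ACE2) pretreated 1 h with compound, then infected with MLV-based VSV-G pseudotyped particles for 48 h at 37 C; luciferase luminescence normalized to VSV-G PP and bald PP wells.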
# [8] = NCATS anti-infectives library activity on HEK293 viability as a counter-qHTS vs the C. elegans viability qHTS (AID 1745854);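 further: HEK293 cells exposed to compounds for 24 hr before the viability read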
# Method in brief: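 Compounds were acoustically plated (several concentrations, 1:5, final up to 41.7 uM), then 1500 HEK293 cells added per well and incubated 24 hr at 37C, 5% CO2. CellTiter-Glo was added and luminescence read after 10 min.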
smiles,measurement,setting,value
C=C(CO)C(=O)O[C@H]1CC(=C)[C@@H]2C[C@H](O)C(=C)[C@@H]2[C@H]2OC(=O)C(=C)[C@@H]21,outcome,[1],inactive
O=C(CC1NCCC[C@H]1O)Cn1cnc2cc(Br)c(Cl)cc2c1=O (stereo partly drawn),Potency,[2],inactive
C[C@H]1CCC/C=C/C2C[C@H](O)C[C@H]2[C@H](O)/C=C/C(=O)O1 (stereo partly drawn),Potency,[3],inactive
same,Potency,[4],inactive
same,max response,[5],21.4%
same,Potency,[6],0.857 µM (active)
same,Potency,[7],0.857 µM (active)
CN1Cc2c(ccc3c2OCO3)[C@@H]2[C@H]1c1cc3c(cc1C[C@@H]2O)OCO3,Potency,[8],inactive
